RTF Ca sens inh: cardiac RTF calcium desensitization; P19429+P45379; IANBD-labeled cardiac RTF, Ca2+ fluorescence; inhibition, % at 7.15 µM; 340,000 compounds, 0.12% hits;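 active means inhibition above the mean inhibition of all tested compounds plus 3 SD, cut at about 17% in these data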;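 further: assay run at fixed EC70 calcium of 1.6 mM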
GLD-1 TGE inh: GLD-1-TGE RNA interaction inhibition (C. elegans) | Q17339 | purified GLD-1 + fluorescein TGE RNA, fluorescence polarization | inhibition, % at 5.96 µM | 320,000 compounds, 0.44% hits;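 active means percent inhibition above a per-plate cutoff, the plate mean of test compounds plus 3 SD, cut at about 30% in these data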;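 further: 0% = DMSO wells with GLD-1 and probe and 100% = wells lacking GLD-1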
cardiac RTF act: cardiac RTF calcium sensitization; P19429+P45379; IANBD-labeled TnC RTF fluorescence at EC20 calcium; 0% EC20 calcium, 100% full calcium; activation, % at 7.2 µM; 340,000 compounds, 0.24% hits;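 active means activation above the mean over all tested compounds plus 3 SD, cut at about 30% in these data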;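 further: rise in fluorescence read as greater calcium sensitivity of cardiac thin filaments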
BCLXL inh: blocks human Bcl-xL binding to Bim BH3 peptide; inhibition, % at 10.9 µM; AID 2129; 320,000 compounds, 0.7% hits; GST-Bcl-xL / FITC-Bim BH3 peptide fluorescence polarization; Q07817;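 active means inhibition above the mean of all tested compounds plus 3 SD, cutoff set per campaign, cut at about 30% in these data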;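 further: 0% = DMSO wells and 100% = unlabeled Bim-BH3 peptide competitor; inhibitors lower millipolarization by displacing the labeled peptide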
eLon inh: inhibits E. coli Lon protease; purified E. coli Lon protease, fluorescence polarization; inhibition, % at 7.94 µM; 360,000 compounds, 0.42% hits; in the data active means inhibition above about 13%, passing the limit was not always enough;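 further: 0% = enzyme with probe and DMSO and 100% = no enzyme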
Target sequence (P0A9M0 whole entry, looked up): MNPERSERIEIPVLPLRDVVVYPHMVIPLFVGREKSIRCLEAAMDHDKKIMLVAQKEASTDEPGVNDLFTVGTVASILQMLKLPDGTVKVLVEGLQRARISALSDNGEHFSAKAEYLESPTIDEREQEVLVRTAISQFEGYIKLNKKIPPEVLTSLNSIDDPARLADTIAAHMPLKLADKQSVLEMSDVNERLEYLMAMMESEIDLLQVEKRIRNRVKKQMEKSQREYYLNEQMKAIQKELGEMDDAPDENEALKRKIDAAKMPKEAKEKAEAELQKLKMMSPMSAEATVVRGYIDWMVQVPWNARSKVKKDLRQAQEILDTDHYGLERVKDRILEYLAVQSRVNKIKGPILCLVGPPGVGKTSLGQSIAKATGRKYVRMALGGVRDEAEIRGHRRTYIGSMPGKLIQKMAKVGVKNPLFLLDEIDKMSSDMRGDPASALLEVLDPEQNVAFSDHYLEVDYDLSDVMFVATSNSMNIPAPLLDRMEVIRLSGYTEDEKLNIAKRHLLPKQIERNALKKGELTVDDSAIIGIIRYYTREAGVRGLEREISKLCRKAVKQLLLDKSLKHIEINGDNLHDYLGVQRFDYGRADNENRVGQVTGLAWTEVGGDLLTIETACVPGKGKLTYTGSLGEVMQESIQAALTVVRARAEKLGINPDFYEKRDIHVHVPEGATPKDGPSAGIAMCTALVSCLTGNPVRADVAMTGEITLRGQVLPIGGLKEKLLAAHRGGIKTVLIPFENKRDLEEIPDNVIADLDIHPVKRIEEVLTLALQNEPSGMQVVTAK
eLon confirm: confirmation of E. coli Lon protease inhibitors; purified E. coli Lon, fluorescence polarization; shares compounds with eLon inh; inhibition, % at 7.94 µM; 1,400 compounds, 31% hits; in the data active means inhibition above about 16%;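 further: 0% = enzyme with probe and DMSO and 100% = no enzyme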
* = called active by the depositor; i = inactive; x = no result given; + = active, no number. The list is not random: actives were taken first. Their share in the collection is about 1.2%.

SMILES | RTF Ca sens inh | GLD-1 TGE inh | cardiac RTF act | BCLXL inh | eLon inh | eLon confirm
COc1cc(/C=C(\C#N)C(=O)NCC2CCCO2)c([N+](=O)[O-])cc1OC (stereo not given) | 1 | 2 | -4 | -12 | 7 | x
CCn1c(C)cc(C=C2C(=O)c3ccccc3C2=O)c1C | -4 | x | -6 | x | -10 | x
CSCC(C)N1CCC(Oc2cccc(C(=O)NCc3ccccn3)c2)CC1 (stereo not given) | -13 | 16 | 4 | 48* | 17* | -319
C1=C[C@@H]2CCN(Cc3ccccc3)Cc3cccc(c32)C1 | -8 | 8 | 11 | 11 | 34* | 8
CCC(C)(C)n1nnnc1C(C(C)C)N(Cc1ccco1)Cc1cc2cc3c(cc2[nH]c1=O)OCO3 (stereo not given) | -15 | 28 | 1 | 45* | 36* | 52*
O=c1[nH]c(-[n+]2ccc3ccccc3c2)c(/C=N/N=C(\[O-])c2ccccc2)s1 | -2 | 137* | 3 | 93* | 43* | -2
COC(=O)[C@H](C)NC(=O)NCCC1=CCCCC1 | -9 | -3 | -4 | 2 | 24* | 9
C=CCN(C(=O)CCC(=O)Nc1cc(C)on1)C(C(=O)NC1CCCC1)c1ccc(OC)c(OC)c1 (stereo not given) | -11 | 4 | -6 | -1 | -6 | x
Cc1cc(Br)cn2c(Cc3ccsc3)c(-c3ccc(F)cc3)nc12 | x | x | x | x | 25* | 3
Brc1ccc(C2=CC(c3cccs3)n3ncnc3N2)cc1 (stereo not given) | i | 151* | 707* | 168* | 141* | 161*
CC(C)N1C(=O)S/C(=C\c2ccc(-c3ccc(Cl)c(C(=O)O)c3)o2)C1=O | 5 | -2 | 1 | 2 | -6 | x
O=C(OCC(=O)c1c[nH]c2ccccc12)c1cc(S(=O)(=O)N2CCOCC2)ccc1F | -5 | 3 | -1 | -6 | -6 | x
O=c1ccc2cc3c4c(c2o1)CCCN4CCC3 | -245 | 89* | 129* | 97* | 80* | 22*
CCC(C)(C)n1nnnc1C(c1ccc2ncccc2c1)N1CCCC(C)C1 (stereo not given) | -1 | -6 | -3 | 4 | 3 | x
Cc1cccc(N2C(=O)c3cccc4c(N5CCCCC5)c([N+](=O)[O-])cc(c34)C2=O)c1C | -5 | 9 | 2 | 4 | -4 | x
O=S(=O)(NCCN1CCOCC1)c1ccc(F)c(Cl)c1 | 0 | -6 | 6 | -3 | 2 | x
Cn1c2ccccc2c2cc(/C=N/NC(=O)c3ccccc3F)ccc21 | -5 | 3 | 5 | 2 | -6 | x
CCCCN1C(=O)C(=O)N(CC(=O)N2CCc3ccccc32)C1=O | 3 | 2 | 4 | 5 | 17* | -1
Cc1[nH]c2ccc3c(ncn3CCC#N)c2c1C | -6 | -2 | 0 | 9 | 29* | -11
CCc1ccccc1N1C(=O)c2ccccc2S1(=O)=O | -5 | 3 | 8 | 3 | 7 | x
O=C(O)c1ccc(CN2C[C@@H](CO)O[C@@H](n3cnc4c(N5CCOCC5)ncnc43)C2)cc1 | x | x | x | x | 11 | x
Cc1ccc2c(c1)C(c1ccc(F)cc1)N(C(=O)c1ccc(S(=O)(=O)N(C)C)cc1)CC(=O)N2 (stereo not given) | -9 | 4 | 3 | -1 | -3 | x
COc1ccc(-c2ccc(C(=O)N3CCN(C)CC3)c3occc23)c(C)c1 | x | x | x | x | -2 | x
CN1CCN(C(=O)c2ccc3c(c2)N(Cc2ccccc2F)C(=O)c2ccccc2S3=O)CC1 (stereo not given) | 1 | -6 | 4 | -1 | 16* | 6
Nc1ccc2nc3c(=O)n(CCc4ccccc4)c(=O)[nH]c3nc2c1 | x | 191* | x | 181* | 191* | 132*
SMILES | RTF Ca sens inh | GLD-1 TGE inh | cardiac RTF act | BCLXL inh | eLon inh | eLon confirm
O=C(Nc1cccc(O)c1)C1CCCN1C(=O)OCc1ccccc1 (stereo not given) | -7 | -2 | 5 | 1 | 18* | -10
CC(c1cccnc1)N(CCN(C)C)C(=O)Nc1ccc(Cl)cc1 (stereo not given) | -2 | -1 | 7 | 0 | 15* | -2
CC1(OC(=O)c2cccs2)C(=O)C=C2C=C(c3ccc(C#N)cc3)OC=C2C1=O (stereo not given) | x | 6 | x | 4 | x | x
Cn1c(C(=O)NCCCN2CCN(c3ccccc3F)CC2)cc2c(=O)[nH]c3ccccc3c21 | -1 | 0 | 0 | 4 | -7 | x
CCc1cc2c(=O)c(-c3nc4ccccc4n3C)c(C)oc2c(CN(CC)CC)c1O | 7 | 7 | 15 | -2 | 5 | x
Oc1ccc2ccccc2c1N=Nc1ccccn1 | 5 | -5 | -7 | 2 | -6 | x
C[C@H](O)[C@@H]1CN2CCc3c([nH]c4ccccc34)[C@@H]2C[C@@H]1N(C)C(=S)NCCc1ccccc1 | x | x | x | x | 197* | 121*
c1ccc2[nH]c3cc4ncnc4cc3nc2c1 | -48 | + | 58* | + | 153* | +
CCSc1ccc(C(=O)Nc2cccc(C)n2)cc1[N+](=O)[O-] | -11 | -1 | 5 | -2 | -2 | x
CN=c1scc(C)n1/N=C/c1ccc(O)c(O)c1O | -6 | 18 | -1 | 22 | 12 | x
Cn1c2ccccc2c2cc(/C=N/NC(=O)c3ccc(N)cc3)ccc21 | -1 | 0 | -5 | 9 | 20* | 2
COc1ccc(/C=N/N2CCN(C)CC2)c(OC)c1OC | -2 | 9 | 3 | 6 | 20* | -8
Cc1ccc(-c2ccccc2NC(=O)CS(=O)CC(=O)Nc2ccc(C)c(Cl)c2)o1 (stereo not given) | 1 | 140* | 4 | 119* | 114* | 16*
COc1ccccc1CNC(=O)CSc1ccc(Br)cc1 | -14 | 7 | -6 | 5 | 5 | x
CN(C)C(=O)N1CCC(C(=O)N2CCCC(C(=O)c3ccc(C(C)(C)C)cc3)C2)CC1 (stereo not given) | -8 | 3 | 5 | 4 | -3 | x
CCOc1cccc(=O)c2c(C)n(Cc3ccccc3)c(C)c12 | 5 | 5 | 2 | 6 | -3 | x
Cc1cccc(OCC(O)CN2C(C)(C)CC(O)CC2(C)C)c1 (stereo not given) | 7 | 6 | 5 | 6 | 14* | -2
CCOC(=O)CNc1c(-c2ccccc2)nc2ccc(Cl)cn12 | -5 | 13 | 2 | 2 | 2 | x
Cc1nnsc1-c1onc(C)c1C(=O)Nc1cc(Cl)cc(Cl)c1 | 0 | 9 | -1 | 9 | 0 | x
CCCc1nc2c(C)cc(Br)cn2c1Cc1ccsc1 | x | x | x | x | 9 | x
C#CCOCCOCCOCCNc1nc(N2CCN(C(=O)[C@H](CCCCN)n3cc(CN)nn3)CC2)nc(N2CCN(C(=O)[C@H](CCCCN)n3cc(CN)nn3)CC2)n1 | -5 | -2 | -5 | x | 1 | x
CN(C)c1cccc(C(=O)NCc2ccccc2Cl)c1 | 6 | 4 | -3 | 3 | 68* | -2
CCOC(=O)c1c(C)oc2c1c(C=NCCC(=O)O)c(O)c1ccccc12 | -4 | -2 | 0 | 22 | 15* | 30*
Cc1cccc(C(=O)NC(C)C2CC3CCC2C3)c1 (stereo not given) | x | -3 | x | -3 | -11 | x
Cc1ccc(OCCC(=O)OCC(=O)N2CCN(S(=O)(=O)c3ccc(C)cc3C)CC2)cc1 | -8 | 2 | -4 | -5 | -4 | x
O=C1/C(=C/c2ccc(O)c(O)c2)Oc2cc(O)ccc21 | -12 | -31 | 4 | -13 | -69 | x

From PubChem BioAssay
